Source: PubChem BioAssay (NCATS)
Inconclusive results are not listed. Entries that show only a call come without a potency. The source made the active and inactive calls. Calls follow the shape of the dose curve; as a rule, active = well fitted cell-killing curve with a large enough effect; inconclusive = small, poorly fitted or top-dose-only effect; inactive = flat fitted curve, though single readings scatter.

Experiment: OV-SAHO Cancer Cell Toxicity qHTS against the NCATS CANVASS Library (AID 1347348); also: nearly all actives have a fitted effect of over 55% in size
Details: OV-SAHO viability, CellTiter-Glo luminescence, 72 h; series mostly up to 38.3 µM
Text: Natural products and their derivatives continue to be wellsprings of nascent therapeutic potential. However, many laboratories have limited resources for biological evaluation, leaving their previously isolated or synthesized compounds largely or completely untested. To address this issue, the Canvass library of natural products was assembled (https://tripod.nih.gov/canvass), in collaboration with academic and industry researchers, for quantitative high-throughput screening (qHTS) across a diverse set of cell-based and biochemical assays. The pure (>85% purity by liquid chromatography/mass spectrometry [LC/MS]) Canvass library of 346 natural products were submitted by 45 academic laboratories and companies around the world. We collected pure natural products to circumvent deconvolution and structure elucidation due to time and resource limitations. The library was formatted into 1536-well plates and evaluated in 50 qHTS (in an 11-pnt concentration series) bioassays with broad scope of disease-relevant mechanisms. The resulting data set from 50 different assays was then systematically analyzed to identify overall trends and specific natural products with interesting biological activities. Reported herein are the results of each individual qHTS and their corresponding assay protocol. National Center for Advancing Translational Sciences (NCATS), Rockville, MD National Institute of Health (NIH), Bethesda, Maryland
Cancer Cell Toxicity protocol for cell lines COV-362, OV-KATE, OV-SAHO, UWB1.289, UWB1.289-WTBRCA1, HEK-293, HPAF-II, Panc-1005, SW1088, or U-118MG. 1. In a 1536 well, white solid bottom tissue culture plates (Corning 7494), corresponding cells (COV-362, OV-KATE, OV-SAHO, UWB1.289, UWB1.289-WTBRCA1, HEK-293, HPAF-II, Panc-1005, SW1088, or U-118MG) were dispensed in each well at a final concentration of 1000 cells / well (6uL volume) using the Multidrop Combi (Thermo Fisher Scientific) dispenser. 2. The plates were incubated for 4 hours at 37 degrees C/5% CO2/95% Rh. 3. Compounds were pin transferred (~23nL volume) via Wako Pin-tool (Wako Automation, Richmond VA) equipped with a 1536 pin head. The assay plates were treated with compounds in an 11-pnt concentration series with a final concentration range of […] to 85uM. 4. Bortezomib was used as a single dose control (0.5mM column 4, rows 1 - 32) at a final concentration of 1.9uM and as a 16pnt titration (1mM; 1:2 dilution; 16-points; n = 2; column 3, rows 1 - 32) with final concentration range of 0.1nM - 3.8uM. 5. The assay plates were incubated for 72 hours at 37 degrees C/5% CO2/95% Rh. 6. 3uL CellTiter-Glo detection reagent was then added to the plates (columns 2 - 48, rows 1 - 32) and incubated at room temperature for additional 15min. 7. Luminescence signal was acquired via the ViewLux plate reader (PerkinElmer) using a clear filter, 2 second exposure and 2x binning settings.
Potency is read from the fitted curve at half-maximal effect.

| SMILES | Potency |
| --- | --- |
| C/C(=C\[C@H](C)C(=O)/C=C/CC1CC(=O)NC(=O)C1)[C@@H]1OC(=O)/C=C/CC/C=C/C[C@@H](O)[C@@H]1C | 2.11 µM (active) |
| C[C@H](c1cnc(N)[nH]1)c1ccc(O)c2[nH]cc(-c3cnc(-c4c[nH]c5ccccc45)c(=O)[nH]3)c12 | inactive |
| C=C1CC[C@@H](Br)C(C)(C)[C@]12CC=C(C)C(=O)C2 | inactive |
| O=C1OC(CCO)c2cccc(O)c21 (stereo not given) | inactive |
| [C-]#[N+][C@@]12C(=O)[C@@H]3[C@@H](O[C@@]4(C(=O)N(C)c5cccc1c54)C3(C)C)C(=O)[C@@]2(C)C=C | inactive |
| COc1ccc([C@@H]2c3cc4c(cc3C(=O)C(C)C2C)OCO4)cc1OC (stereo not given in full) | inactive |
| COc1cc2c(c(O)c1O)C(=O)c1c(coc1C)C2=O | 4.2 µM (active) |
| C[C@@]12CCC[C@@](C)(C(=O)O)[C@H]1CC[C@@]13C[C@@H](CC[C@H]12)[C@](C)(O)C3 | inactive |
| C/C=C(/CO)C(=O)O[C@@H]1[C@H](O)[C@@H](C(=O)OC)O[C@@H]2C[C@H]3OC(n4cnc5c(N)ncnc54)[C@H](OC)[C@H]3O[C@@]12O (stereo not given in full) | inactive |
| COc1cc2c(cc1OC)[C@@H](c1ccc3c(c1)OCO3)C(C)[C@@H](C)C2=O (stereo not given in full) | inactive |
| COc1ccc([C@@H]2c3cc4c(cc3C[C@H](C)C2C)OCO4)cc1OC (stereo not given in full) | inactive |
| C=C[C@@](C)(O)CC[C@@H]1[C@@]2(C)CCCC(C)(C)[C@@H]2CC[C@@]1(C)O | inactive |
| C[C@]12CCC[C@](C)(C(=O)O)[C@@H]1CC[C@@]1(C)c3cocc3CC[C@H]21 | inactive |
| CCC(=O)CCCCC[C@@H]1NC(=O)[C@H]2CCCCN2C(=O)[C@H](C(C)C)NC(=O)[C@H](Cc2cn(OC)c3ccccc23)NC1=O | 14.9 µM (active) |
| O=c1cc(-c2ccc(O)cc2)oc2cc(O)c([C@@H]3OC(CO)[C@H](O)[C@@H](O)[C@H]3O)c(O)c12 (stereo not given in full) | inactive |
| CCC(=O)N[C@@H](C[C@H](C)C(Cl)(Cl)Cl)C(=O)N1C(=O)C=C(OC)[C@@H]1CC(C)C | inactive |
| C/C(=C\[C@@H](C)CC/C=C/CC/C=C/C(=O)O)[C@@H](O)[C@H](C)C(=O)CCCC1CC(=O)NC(=O)C1 | inactive |
| C[C@@]1(CCC(=O)Nc2c(O)ccc(C(=O)O)c2O)C(=O)C=C[C@]23C[C@H]4C[C@H](O[C@@]4(C)C2)C31 (stereo not given in full) | inactive |
| C=C1C(=O)O[C@H]2[C@H]1CCC(C)=C1CC[C@@](C)(O)[C@@H]12 | 18.8 µM (active) |
| CC(C)=CCCC(C)(O)[C@H]1CC=C(C)C(O)C1 (stereo not given in full) | inactive |

| SMILES | Potency |
| --- | --- |
| CC[C@@H]1C[C@@]2(CC)OC(=O)[C@@]3(CC)[C@H](CC)[C@@H]1[C@@H]23 | inactive |
| C/C(=C\[C@H](C)C(=O)CCCC1CC(=O)NC(=O)C1)[C@@H]1OC(=O)/C=C/CC/C=C/[C@H](O)[C@@H](O)[C@@H]1C | 0.747 µM (active) |
| COc1c(O)cc2c(c1O)C(=O)c1c(coc1C)C2=O | inactive |
| C=C(C)C(=O)O[C@H]1C[C@@]2(C)OC(=CC2=O)/C(C)=C\[C@H]2OC(=O)C(=C)[C@H]12 | 5.29 µM (active) |
| CC(=O)N[C@H](C)c1nc(/C=C/C=C/C(=O)CC2CC(=O)CC[C@]2(C)O)cs1 (stereo not given in full) | inactive |
| COC(=O)[C@]1([C@H]2CCC(=O)O2)CC(=O)c2c(O)cc(C)cc2O1 | inactive |
| COc1ccc([C@@H]2c3cc4c(cc3C(=O)[C@H](C)C2C)OCO4)cc1OC (stereo not given in full) | inactive |
| O=C1c2c(O)cc(O)cc2OC(c2ccc(O)cc2)C1O (stereo not given) | inactive |
| COc1cc2oc3ccccc3c(=O)c2cc1OC | inactive |
| CC[C@H]1[C@H](C)[C@H](c2cc(OC)c(OC)cc2OC)[C@@H](C)[C@H](c2cc(OC)c(OC)cc2OC)[C@@]12C=C(OC)C(=O)C=C2OC | 21.1 µM (active) |
| COc1cc2c(cc1OC)[C@@H](c1ccc3c(c1)OCO3)C(C)C(C)C2=O (stereo not given in full) | inactive |
| CO[C@@H](C[C@@H](C)[C@@H](O)/C=C/C=C/CNC(=O)C(C)(C)[C@H](O)\C(C)=C/C=C\C=C\Cc1cnco1)[C@]1(O)[C@@H](C)C(=O)N(C)[C@@]12COC2=O | inactive |
| CC(C)=CCC[C@]1(C)[C@H]2CC(=O)[C@@]3(CO3)[C@@H]1C2 | inactive |
| CN1C(=O)C(=O)N2C(=C[C@]3(c4c[nH]c5ccccc45)c4ccccc4N[C@H]23)C1=O | inactive |
| C[C@H](CCC(O)C(C)(O)CO)[C@@]1(O)CC[C@@]2(C)C3=C(CC[C@@]21C)[C@@]1(C)CCC(OC(=O)CCC(=O)O)C(C)(C)[C@@H]1CC3 (stereo not given in full) | inactive |
| CC(CCC[C@]1(C)C(=O)C=C[C@@]23C[C@]4(C)O[C@@H](C[C@@H]4[C@H]2O)C31)C(=O)O (stereo not given in full) | inactive |
| C[C@@]12C[C@@H](C[C@@H]3C(=O)O[C@@H](c4ccoc4)[C@H](OC(=O)c4ccccc4)[C@@H]31)OC2=O | inactive |
| CN1CC[C@]23c4ccccc4N[C@H]1[C@]21CCN(C)[C@H]3Nc2ccccc21 | inactive |
| CCCc1c2c([nH]c(=O)c1C)C(=O)c1[nH]c(=O)c(C)c(CCC)c1C2=O | 11.8 µM (active) |
| CC(C)=CC[C@H]1C[C@@]2(CC=C(C)C)C(=O)[C@](CC=C(C)C)(C(=O)C(C(=O)c3ccccc3)=C2O)C1(C)C | 14.9 µM (active) |
